Results from ChEMBL document CHEMBL3988442, “University of Dundee, Small-Polar-MMV Screening Library” (2021).
For some of these results: Measured potencies and affinities stand elsewhere.

Columns and labels:
Design in all cases: scale not given: direction of the effect not stated beside the values
[1] = target: Protein translocase subunit SecA (Escherichia coli (strain K12)) (UniProt P10408); experiment: Assay to Identify E. coli SecA ATPase Inhibitors; type: functional; conditions: 30 µM
[2] = target: T1, Ubiquitin-activating enzyme e1, putative (Leishmania donovani (strain BPK282A1)) (UniProt E9BSI1); experiment: Leishmania donovani Ubiquitin Activating Enzyme (LdE1); type: functional; conditions: 30 µM
T1 sequence (whole entry): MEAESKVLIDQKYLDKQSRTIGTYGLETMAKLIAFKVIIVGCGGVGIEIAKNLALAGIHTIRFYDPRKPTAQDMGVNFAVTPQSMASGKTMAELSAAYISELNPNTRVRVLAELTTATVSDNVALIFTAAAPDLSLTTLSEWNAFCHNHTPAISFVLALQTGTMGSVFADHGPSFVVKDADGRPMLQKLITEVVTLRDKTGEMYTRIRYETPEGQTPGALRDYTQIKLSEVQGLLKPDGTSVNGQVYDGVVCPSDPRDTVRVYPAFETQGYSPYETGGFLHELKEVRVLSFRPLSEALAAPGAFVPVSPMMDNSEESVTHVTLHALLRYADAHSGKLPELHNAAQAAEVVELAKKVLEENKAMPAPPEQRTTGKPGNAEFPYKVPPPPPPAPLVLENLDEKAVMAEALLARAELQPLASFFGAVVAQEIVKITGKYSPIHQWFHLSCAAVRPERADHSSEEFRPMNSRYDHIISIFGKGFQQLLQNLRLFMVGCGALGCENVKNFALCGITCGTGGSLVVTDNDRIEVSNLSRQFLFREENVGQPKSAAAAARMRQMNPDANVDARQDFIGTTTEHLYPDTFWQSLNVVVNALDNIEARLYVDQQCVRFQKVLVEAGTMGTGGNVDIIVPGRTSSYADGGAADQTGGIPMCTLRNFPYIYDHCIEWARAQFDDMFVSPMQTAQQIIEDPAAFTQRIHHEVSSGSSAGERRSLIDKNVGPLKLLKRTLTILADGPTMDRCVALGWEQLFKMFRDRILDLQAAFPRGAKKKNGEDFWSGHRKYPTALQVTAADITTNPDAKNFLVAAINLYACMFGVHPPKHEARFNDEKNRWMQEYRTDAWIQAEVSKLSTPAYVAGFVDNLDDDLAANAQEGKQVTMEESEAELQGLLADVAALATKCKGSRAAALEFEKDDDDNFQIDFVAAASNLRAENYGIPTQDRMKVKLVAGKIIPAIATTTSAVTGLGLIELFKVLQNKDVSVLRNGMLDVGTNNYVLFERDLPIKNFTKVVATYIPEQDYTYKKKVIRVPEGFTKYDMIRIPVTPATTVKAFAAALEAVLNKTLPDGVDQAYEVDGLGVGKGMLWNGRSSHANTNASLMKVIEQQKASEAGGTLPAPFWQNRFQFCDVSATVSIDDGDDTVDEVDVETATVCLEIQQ

[3] = target: AMP-activated protein kinase, AMPK (Homo sapiens) (UniProt P54646+O43741+P54619+Q9UGJ0+Q9Y478+Q13131+Q9UGI9); experiment: AMP-dependent Kinase enzyme assay. An in vitro enzyme assay that detects ADP turnover that is directly proportional to AMPK activity. This uses naive AMPK that is activated during the assay with MK-8722; type: functional; conditions: 30 µM
[4] = target: Sialic acid-binding Ig-like lectin 9 (Homo sapiens) (UniProt Q9Y336); experiment: Hs-Siglec9 ALPHAscreen SOP 20170721; conditions: 10 µM
Trypanosoma cruzi = experiment: Trypanosoma cruzi phosphomannomutase and mannose-1-phosphate guanylyltransferase assay; type: functional; conditions: 10 µM
[5] = target: T2, Arginase-2, mitochondrial (Homo sapiens) (UniProt P78540); experiment: in vitro enzyme assay to detect the production of urea directly proportional to the activity of Arginase II; type: functional; conditions: 33.3 µM; further: in the data most compounds retested in dose-response had high values
T2 sequence (whole entry): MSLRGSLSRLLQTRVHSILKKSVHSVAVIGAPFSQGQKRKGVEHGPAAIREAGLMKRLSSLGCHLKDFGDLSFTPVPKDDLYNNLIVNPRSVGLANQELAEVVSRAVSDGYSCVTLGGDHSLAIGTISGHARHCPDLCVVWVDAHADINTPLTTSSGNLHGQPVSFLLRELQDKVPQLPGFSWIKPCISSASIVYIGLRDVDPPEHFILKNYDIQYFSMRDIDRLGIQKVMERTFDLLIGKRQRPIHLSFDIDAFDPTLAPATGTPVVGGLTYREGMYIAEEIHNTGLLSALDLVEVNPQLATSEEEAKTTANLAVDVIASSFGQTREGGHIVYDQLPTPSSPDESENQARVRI

[6] = target: T3, Proteasome subunit beta (Trypanosoma cruzi) (UniProt O96673); experiment: Trypanosoma cruzi proteasome chymotrypsin-like activity (TcProtChymo) assay.; further: in the data most compounds retested in dose-response had high values; type: functional; conditions: 9.37 µM
T3 sequence (whole entry): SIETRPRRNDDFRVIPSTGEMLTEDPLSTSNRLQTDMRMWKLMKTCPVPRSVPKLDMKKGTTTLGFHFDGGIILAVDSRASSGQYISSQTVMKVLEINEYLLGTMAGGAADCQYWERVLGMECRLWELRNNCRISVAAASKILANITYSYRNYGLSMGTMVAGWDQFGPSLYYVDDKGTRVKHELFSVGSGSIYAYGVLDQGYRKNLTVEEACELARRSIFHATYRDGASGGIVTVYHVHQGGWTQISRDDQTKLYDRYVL

Homo sapiens = species: Homo sapiens; experiment: To identify inhibition of the IFN signalling (Jak-Stat) pathway via expression of an eGFP reporter gene under the control of an IFN-stimulated response element (ISRE) containing MxA promoter.; type: functional; conditions: 30 µM
[7] = target: T4, Tyrosyl-tRNA synthetase, putative (Trypanosoma cruzi (strain CL Brener)) (UniProt Q4DSP6); experiment: Trypanosoma cruzi tyrosyl tRNA synthetase (TcYRS) _High Tyrosine SOP; type: functional; conditions: 30 µM; further: in the data most compounds retested in dose-response had high values
T4 sequence (whole entry): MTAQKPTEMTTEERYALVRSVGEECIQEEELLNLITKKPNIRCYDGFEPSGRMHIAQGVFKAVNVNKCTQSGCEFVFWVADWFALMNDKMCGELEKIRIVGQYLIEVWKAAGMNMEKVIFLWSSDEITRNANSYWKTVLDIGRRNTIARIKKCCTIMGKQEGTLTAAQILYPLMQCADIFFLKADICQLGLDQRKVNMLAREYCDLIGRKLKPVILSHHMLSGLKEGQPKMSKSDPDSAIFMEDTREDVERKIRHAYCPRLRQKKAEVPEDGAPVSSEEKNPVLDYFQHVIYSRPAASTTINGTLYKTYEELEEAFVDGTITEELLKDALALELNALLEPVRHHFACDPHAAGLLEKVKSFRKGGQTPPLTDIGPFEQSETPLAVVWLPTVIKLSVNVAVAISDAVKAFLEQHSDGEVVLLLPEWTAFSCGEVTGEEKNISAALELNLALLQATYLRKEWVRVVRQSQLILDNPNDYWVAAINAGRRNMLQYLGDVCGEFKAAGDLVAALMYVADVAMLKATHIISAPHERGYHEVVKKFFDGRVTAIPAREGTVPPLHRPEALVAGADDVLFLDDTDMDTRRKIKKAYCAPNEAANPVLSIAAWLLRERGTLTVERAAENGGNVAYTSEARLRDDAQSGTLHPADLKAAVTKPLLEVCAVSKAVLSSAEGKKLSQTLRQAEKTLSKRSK

[8] = target: T4, Tyrosyl-tRNA synthetase, putative (Trypanosoma cruzi (strain CL Brener)); experiment: Trypanosoma cruzi tyrosyl tRNA synthetase (TcYRS) SOP; type: functional; conditions: 30 µM
[9] = target: Chromo domain-containing protein 1 (Saccharomyces cerevisiae (strain ATCC 204508 / S288c) (Baker's yeast)) (UniProt P32657); experiment: ScCHD-1 Enzyme Inhibition Assay; type: functional; conditions: 30 µM; further: in the data most compounds retested in dose-response had high values
Sequence of Chromo domain-containing protein 1 (Saccharomyces cerevisiae (strain ATCC 204508 / S288c) (Baker's yeast)) (P32657 whole entry, the tested form may be a part): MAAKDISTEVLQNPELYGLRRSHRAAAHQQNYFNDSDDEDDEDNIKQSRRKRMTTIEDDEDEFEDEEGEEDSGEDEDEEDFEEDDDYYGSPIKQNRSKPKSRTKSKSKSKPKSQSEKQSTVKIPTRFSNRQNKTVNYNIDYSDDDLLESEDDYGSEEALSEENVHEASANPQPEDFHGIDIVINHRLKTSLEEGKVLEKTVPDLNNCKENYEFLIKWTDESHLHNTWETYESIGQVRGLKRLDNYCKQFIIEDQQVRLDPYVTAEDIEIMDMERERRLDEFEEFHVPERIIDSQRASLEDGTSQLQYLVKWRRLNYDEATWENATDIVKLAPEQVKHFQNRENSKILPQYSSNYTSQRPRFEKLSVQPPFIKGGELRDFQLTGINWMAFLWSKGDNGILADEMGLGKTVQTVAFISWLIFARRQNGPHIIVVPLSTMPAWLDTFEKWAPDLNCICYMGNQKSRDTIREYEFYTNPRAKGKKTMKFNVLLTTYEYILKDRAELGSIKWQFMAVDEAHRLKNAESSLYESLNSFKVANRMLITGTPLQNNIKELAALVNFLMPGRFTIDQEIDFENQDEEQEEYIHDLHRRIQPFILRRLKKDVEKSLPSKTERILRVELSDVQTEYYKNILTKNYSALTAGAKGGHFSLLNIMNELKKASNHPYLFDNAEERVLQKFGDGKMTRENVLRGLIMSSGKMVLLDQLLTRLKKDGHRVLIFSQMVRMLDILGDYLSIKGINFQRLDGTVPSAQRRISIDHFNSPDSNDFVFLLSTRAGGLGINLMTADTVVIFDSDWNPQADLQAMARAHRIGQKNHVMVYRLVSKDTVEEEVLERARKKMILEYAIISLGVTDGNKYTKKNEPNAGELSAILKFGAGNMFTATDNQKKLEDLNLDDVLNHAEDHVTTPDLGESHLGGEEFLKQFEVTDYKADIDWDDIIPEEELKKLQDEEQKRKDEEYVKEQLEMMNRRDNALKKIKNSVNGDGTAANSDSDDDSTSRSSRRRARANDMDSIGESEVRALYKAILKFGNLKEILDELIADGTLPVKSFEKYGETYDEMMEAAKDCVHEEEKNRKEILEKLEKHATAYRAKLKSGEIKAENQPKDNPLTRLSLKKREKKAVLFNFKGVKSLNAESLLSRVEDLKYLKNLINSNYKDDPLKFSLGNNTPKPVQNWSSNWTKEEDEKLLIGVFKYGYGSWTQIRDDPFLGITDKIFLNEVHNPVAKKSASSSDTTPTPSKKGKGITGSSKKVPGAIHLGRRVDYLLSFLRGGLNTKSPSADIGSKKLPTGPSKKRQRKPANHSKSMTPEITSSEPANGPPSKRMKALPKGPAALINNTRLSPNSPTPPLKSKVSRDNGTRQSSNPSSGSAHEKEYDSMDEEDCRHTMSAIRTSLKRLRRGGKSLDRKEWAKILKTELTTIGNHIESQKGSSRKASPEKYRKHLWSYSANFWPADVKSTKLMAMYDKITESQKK

Sequence of Sialic acid-binding Ig-like lectin 9 (Homo sapiens) (Q9Y336 whole entry): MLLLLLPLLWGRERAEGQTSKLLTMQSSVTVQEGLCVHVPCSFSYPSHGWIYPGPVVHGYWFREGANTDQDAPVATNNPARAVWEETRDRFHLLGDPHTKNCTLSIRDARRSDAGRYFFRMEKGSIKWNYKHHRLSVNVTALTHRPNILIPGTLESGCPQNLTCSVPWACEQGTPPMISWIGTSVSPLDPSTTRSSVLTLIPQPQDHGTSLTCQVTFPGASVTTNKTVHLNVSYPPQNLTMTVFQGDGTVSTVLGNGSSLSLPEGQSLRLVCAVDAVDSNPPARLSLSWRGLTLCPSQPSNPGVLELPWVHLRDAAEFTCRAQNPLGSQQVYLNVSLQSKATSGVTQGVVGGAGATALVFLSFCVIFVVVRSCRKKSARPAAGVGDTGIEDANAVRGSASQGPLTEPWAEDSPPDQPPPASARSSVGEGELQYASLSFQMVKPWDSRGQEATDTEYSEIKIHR
Sequence of Protein translocase subunit SecA (Escherichia coli (strain K12)) (P10408 whole entry): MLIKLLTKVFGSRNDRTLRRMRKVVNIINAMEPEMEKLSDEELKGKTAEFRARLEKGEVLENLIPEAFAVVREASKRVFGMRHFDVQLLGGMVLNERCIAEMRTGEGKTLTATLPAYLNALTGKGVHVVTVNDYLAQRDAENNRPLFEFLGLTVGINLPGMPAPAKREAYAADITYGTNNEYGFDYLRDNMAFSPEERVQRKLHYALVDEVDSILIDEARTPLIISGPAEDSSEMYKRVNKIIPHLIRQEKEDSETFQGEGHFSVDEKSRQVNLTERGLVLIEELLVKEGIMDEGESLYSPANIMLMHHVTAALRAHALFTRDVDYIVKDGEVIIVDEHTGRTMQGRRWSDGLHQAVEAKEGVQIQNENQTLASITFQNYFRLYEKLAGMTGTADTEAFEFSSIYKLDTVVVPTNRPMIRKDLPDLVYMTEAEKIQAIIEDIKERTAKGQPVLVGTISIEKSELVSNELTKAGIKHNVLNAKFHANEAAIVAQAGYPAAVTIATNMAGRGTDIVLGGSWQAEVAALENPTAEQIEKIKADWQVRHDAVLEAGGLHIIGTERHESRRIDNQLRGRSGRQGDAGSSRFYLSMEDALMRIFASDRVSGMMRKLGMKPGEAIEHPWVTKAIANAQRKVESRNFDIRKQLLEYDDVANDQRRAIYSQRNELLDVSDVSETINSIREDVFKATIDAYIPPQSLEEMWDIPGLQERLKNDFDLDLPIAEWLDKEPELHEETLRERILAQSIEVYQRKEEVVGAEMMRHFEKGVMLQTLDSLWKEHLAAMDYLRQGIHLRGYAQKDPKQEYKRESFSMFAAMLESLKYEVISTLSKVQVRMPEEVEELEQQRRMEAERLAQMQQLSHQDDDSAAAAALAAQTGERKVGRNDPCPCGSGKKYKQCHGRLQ

Structure (SMILES) | Percent Effect [1] | Percent Effect [2] | Percent Effect [3] | Percent Effect [4] | Percent Effect (Trypanosoma cruzi) | Percent Effect [5] | Percent Effect [6] | Percent Effect (Homo sapiens) | Percent Effect [7] | Percent Effect [8] | Percent Effect [9]
CCn1cc(N2Cc3nc(N4CCOCC4)ncc3C2=O)cn1 | -4.68% | 17.3% | -4.89% | 0.208% | 0.786% | -9.33% | 4.44% | -2.82% | 2.12% | 5.13% | -15.2%
Cc1ccc(NC2CCN(C(=O)Cn3nc(C)cc3C)CC2)nn1 | -1.08% | 15.8% | -0.776% | 6.59% | -0.376% | -0.766% | 17.9% | 6.37% | 3.43% | 12.2% | -1.72%
CCN(CC1CCCO1)C(=O)Nc1cc(C(=O)OC)ccc1F (stereo not given) | -2.67% | 7.59% | 1.58% | 13.4% | -1.98% | 1.9% | 2.21% | 0.11% | 3.45% | 8.86% | -8.28%
CN(C)C(=O)NC1COC2(CCN(C(=O)Nc3ccccc3)CC2)C1 (stereo not given) | 5.37% | 18.7% | 1.41% | -7.63% | -3.54% | 0.699% | 8.72% | 3.6% | -1.06% | 6.41% | 2.03%
Cc1cccc(CN2C[C@@H]3COC[C@]3(COc3ccc(C#N)cn3)C2)n1 | -2.98% | -8.22% | -1.47% | 2.28% | 10.1% | -1.2% | 3.34% | 4.74% | 0% | 8.64% | -0.121%
CC(C(=O)NCc1ccnc(N2CCCC2)c1)n1cncn1 (stereo not given) | -3.9% | 15.8% | -4.58% | -5.93% | -5.45% | 3.45% | 7.18% | 26.8% | 3.43% | 0% | -11.3%
CCC(CC)C(CNC(=O)Nc1cc(C)nn1C)N1CCOCC1 (stereo not given) | -4.23% | 17.7% | 3.07% | -7.11% | 9.54% | -5.32% | 9.75% | 4.35% | 8.37% | 11.4% | -9.76%
Cc1cc(N2CCC(c3nnc(CN(C)C)n3C3CC3)CC2)ccn1 | -5.32% | -1.39% | 34.9% | -1.61% | -4.37% | -0.883% | 16.1% | -6.01% | 1.05% | -5.13% | -4.13%
CCn1nc(C(=O)N2CCCC(n3cncn3)C2)ccc1=O (stereo not given) | -3.67% | 5.2% | 7.01% | 5.16% | 6.76% | 2.74% | 9.78% | -15.3% | 0.952% | 11.8% | -10.3%
Cc1ncsc1C(=O)NCCSCc1cccs1 | -1.5% | 2.7% | -1.07% | 13.7% | 3.44% | -3.14% | 7.9% | 16.5% | 0% | 11% | -5.27%
Cc1n[nH]c(C)c1NC(=O)CN1CCOC(Cn2cccn2)C1 (stereo not given) | -4.71% | 2.6% | 7.29% | -4.25% | 6.95% | -4% | 8.16% | 10.5% | 3.81% | 9.41% | -16.3%
c1ccc(OCCCN2CCN(c3ccc4nncn4n3)CC2)cc1 | -7.97% | -18.2% | -5.57% | 15.6% | 8.61% | -5.69% | 17.6% | 47.8% | 18.4% | 24.4% | -1.5%
CC(=O)N1CCO[C@@H]2CN(C(=O)c3cc(C)oc3C)CC[C@@H]2C1 | -6.41% | 10.8% | -31.2% | -10.6% | -1.07% | 0.319% | 7.75% | 19.1% | 0% | 0% | -3.96%
O=C(NCc1ccco1)[C@@]12CCO[C@@H]1CCN(CCN1CCCC1)C2 | -6.16% | 16% | -5.27% | -2.5% | 5.21% | -51.1% | 18.5% | -5.93% | 6.25% | 22.5% | -12%
Cn1cnnc1CNC(=O)Nc1cc(C(F)(F)F)c[nH]c1=O | -4.28% | 7.89% | -0.726% | 8.28% | 1.5% | -0.383% | 3.84% | 2.52% | 2.45% | 7.32% | -7.82%
COCCN(C)C[C@@H]1CN(C(=O)c2ccoc2)C[C@@H]1CO | -3.19% | 2.7% | -0.15% | 1.89% | 6.56% | -1.43% | 5.34% | 4.14% | 6.88% | 9.76% | -2.44%
Cc1nn(C)c(C)c1C1CCCN1C(=O)c1cnc2n[nH]c(C)c2c1 (stereo not given) | -5.23% | 16.2% | -5.44% | 13.8% | 5.66% | 0.554% | 0% | 9.61% | 4.95% | 18.3% | -3.42%
Cc1cc(=O)[nH]c(SCC(=O)N(C)CC2Cc3ccccc3CN2C)n1 (stereo not given) | -6.85% | 5.41% | -2.17% | -6.16% | -0.489% | -0.744% | 5.75% | -12.2% | 6.45% | 8.64% | -4.63%
Cc1noc(C)c1CN1CCc2nn(C(C)C)c(=O)cc2C1 | -9.42% | 13.2% | -66% | 20.3% | 9.8% | 5.04% | 12.9% | -9.45% | 5.42% | 16.1% | -9.78%
c1csc(N2CCCN(Cc3nc(C4CC4)no3)CC2)n1 | -5.91% | 10.4% | -4.1% | 9.22% | -0.749% | -2.49% | -1.18% | 19% | 5.83% | 14.6% | 5.76%
